By AC50 is commonly meant the concentration at which the activity in the assay is half-maximal.

Values joined by “and” are separate entries in the source; they are usually repeats but may differ in a detail not shown here. Equal values may be shown once. Results filed as inconclusive are left out. Some compounds were tested as several samples or in several runs, with calls that do not always agree. Active and inactive are the calls of the source. Rule for the calls: active = hit-call score of the fitted dose curve at least 0.9, where 1 is the maximum; inconclusive = response in the unintended direction; inactive = score below 0.9.

For 9 molecules, outcome and AC50 results are on record in PubChem BioAssay (EPA / NIEHS).

In the experiment the test system is frog Estrogen Receptor (ER), gene 398734. Put plainly: ATG_frER1_XSP2: Attagene TRANS-FACTORIAL Multi-Species (XSP2) HepG2 Assay for frog Estrogen Receptor (ER) (AID 2283821).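 Note: hits raise reporter mRNA above DMSO baseline so potency means agonist or activator.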 The method, then: ATG_XSP2_multi-species_TRANS is a cell-based, multiplexed assay created by modifying the existing Attagene TRANS-FACTORIAL system to include a panel of nuclear receptors from some or all the following species: human (Homo sapiens), mouse (Mus musculus), frog (Xenopus laevis), zebrafish (Danio rerio), chicken (Gallus gallus), and turtle (Chrysemys picta). The ECOTOX-FACTORIAL format uses HepG2, a human liver cell line, with measurements taken at 24 hours after chemical dosing in a 24-well plate. Xsp2 included 3 nM 6-alpha-fluorotestosterone and 1.5 nM norgestrel to stimulate the androgen receptor.ATG_frER1_XSP2 is one of 29 assay components measured or calculated from the ATG_XSP2_multi-species_TRANS assay. It is designed to make measurements of mRNA induction, a form of inducible reporter, as detected with fluorescence intensity signals by Reverse transcription polymerase chain reaction (RT-PCR) and Capillary electrophoresis technology.The assay endpoint ATG_frER1_XSP2 was analyzed in the positive analysis fitting direction relative to DMSO as the negative control and baseline of activity. Using a type of inducible reporter, measures of mRNA for gain-of-signal activity can be used to understand the reporter gene at the transcription factor-level as they relate to the gene ER. Furthermore, this assay endpoint can be referred to as a primary readout, because this assay has produced multiple assay endpoints where this one serves a reporter gene function. To generalize the intended target to other relatable targets, this assay endpoint is annotated to the nuclear receptor intended target family, where the subfamily is steroidal.
Human liver HepG2 cells are transiently transfected with multiple reporter transcription units (MRTUs) in 6-well plates using FuGene 6 reagent (Roche; 3 ml FuGene/1 mg DNA). The MRTU constructs are regulated by a cis-regulating element (promoter). […] A major difference between the CIS and TRANS system is that in CIS activities of endogenous TFs are measured, whereas the TRANS assay evaluates changes in activities of exogenous, chimeric NR-Gal4 proteins. […] At the end of 24 hour incubation, total RNA was isolated using TriZol reagent (Invitrogen). The isolated RNA is then reverse-transcribed using oligo(dT) primer and Mo-MLV reverse transcriptase (Invitrogen) with DNAse I (Ambion) treatment for 30 min. The one-tenth of the produced cDNA was amplified by PCR using Taq DNA polymerase (Invitrogen) and two reporter sequence-specific primers. The PCR products were fluorescently labeled by primer extension with 6-arboxyfluorescein (6-FAM) 5'-labeled reporter sequence-specific primer (2 min at 95 C, 20 s at 68 C and 10 min at 72 C) and these products were digested with 5U of HpaI (New England Biolabs) for 2h at 37 C. The fragments were purified using Qiaquick PCR columns (Qiagen), analyzed on an ABI 3130xL genetic analyzer (Applied Biosystems) with peak positions identified by using a set of X-rhodamine (ROX)-labeled MapMarker1000 molecular weight standards (BioVentures). The raw capillary electrophoresis data was processed using Attagraph software (Attagene).
As for `C#CCC1=C(C)C(OC(=O)C2C(C=C(C)C)C2(C)C)CC1=O` (stereo not given), the molecule was called inactive.
Same read-out and setting: for `CCCOCC(=Nc1ccc(Cl)cc1C(F)(F)F)n1ccnc1` the value was “inactive”; for `Nc1c(Cl)cc([N+](=O)[O-])cc1Cl`, “inactive”.
Turning to `CCC(=O)Nc1ccc(Cl)c(Cl)c1`, the outcome was inactive and the half-maximal activity concentration (AC50) is 38 µM (active).
Take `C#CC(C)(C)NC(=O)c1cc(Cl)cc(Cl)c1`: the half-maximal activity concentration (AC50) is 27.6 µM (active).
Regarding `CCOP(=S)(OCC)Oc1ccc2c(C)c(Cl)c(=O)oc2c1`, the molecule was classed as inactive.
As to `COc1ccc(C(=CC(=O)N2CCOCC2)c2ccc(Cl)cc2)cc1OC`, the outcome was inactive.
As to `CCC(CC)Nc1c([N+](=O)[O-])cc(C)c(C)c1[N+](=O)[O-]`, the AC50 is 3.96 µM (active) and 5.7 µM (active).
Still for that read-out and setting: for `CCOP(=O)(NC(C)C)Oc1ccc(SC)c(C)c1` (stereo not given) the value was 148 µM (active) and 8.45 µM (active).
